Results published in article PMC8384837, “Expanding the binding specificity for RNA recognition by a PUF domain”.

Tests used:
Experiment in all cases: yeast three-hybrid, YBZ-1, SC-Leu-His + 0.5 mM 3-AT, 4 days
Conditions in all cases: tags: N-Gal4 AD-HA kept; label: inside an RPR1-promoter hybrid RNA with tandem MS2 sites; ssRNA
PUM1 PUF domain R6-SFG = target: T1, PUM1 PUF domain R6-SFG (Homo sapiens, UniProt Q14671 828-1176, N1043S;Y1044F;Q1047G)
T1 sequence: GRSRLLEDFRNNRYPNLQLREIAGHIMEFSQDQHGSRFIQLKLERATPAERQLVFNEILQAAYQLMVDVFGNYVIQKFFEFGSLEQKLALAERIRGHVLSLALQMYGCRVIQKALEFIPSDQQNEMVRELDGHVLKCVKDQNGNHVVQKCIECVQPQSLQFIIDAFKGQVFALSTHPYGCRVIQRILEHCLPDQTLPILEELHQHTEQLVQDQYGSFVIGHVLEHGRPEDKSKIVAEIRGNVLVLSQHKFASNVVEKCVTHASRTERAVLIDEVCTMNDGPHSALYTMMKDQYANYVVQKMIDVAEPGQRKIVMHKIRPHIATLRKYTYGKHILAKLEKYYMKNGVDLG
In short: (§1)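 Pumilio-1 PUF domain libraries, randomized (NNK) at the three base-contacting residues of each repeat, were co-expressed with matching RNA elements from a centromeric plasmid in strain YBZ-1 (LexA–MS2 coat fusion, HIS3 reporter). Transformants were plated on SC-Leu (input) and SC-Leu-His + 0.5 mM 3-AT (selection) for four days, and repeat regions were PCR-amplified and Illumina-sequenced. The interaction score is the log2 change in variant frequency from input to selection, with pseudocount 1 where absent.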

PUM1 PUF domain R4-PWS = PUM1 PUF domain R4-PWS (Homo sapiens, UniProt Q14671 828-1176, N971P;H972W;Q975S)
In short: as §1

PUM1 PUF domain R8-SYW = PUM1 PUF domain R8-SYW (Homo sapiens, UniProt Q14671 828-1176, N1122S;Q1126W)
In short: as §1

PUM1 PUF domain R3-SHG = PUM1 PUF domain R3-SHG (Homo sapiens, UniProt Q14671 828-1176, C935S;R936H;Q939G)
In short: as §1

PUM1 PUF domain R7-QFR = PUM1 PUF domain R7-QFR (Homo sapiens, UniProt Q14671 828-1176, S1079Q;N1080F;E1083R)
In short: as §1

PUM1 PUF domain R7-LNS = PUM1 PUF domain R7-LNS (Homo sapiens, UniProt Q14671 828-1176, S1079L;E1083S)
In short: as §1

PUM1 PUF domain R7-CRR = PUM1 PUF domain R7-CRR (Homo sapiens, UniProt Q14671 828-1176, S1079C;N1080R;E1083R)
In short: as §1

PUM1 PUF domain R7-RRR = PUM1 PUF domain R7-RRR (Homo sapiens, UniProt Q14671 828-1176, S1079R;N1080R;E1083R)
In short: as §1

PUM1 PUF domain R4-PFS = PUM1 PUF domain R4-PFS (Homo sapiens, UniProt Q14671 828-1176, N971P;H972F;Q975S)
In short: as §1

PUM1 PUF domain R7-LSC = PUM1 PUF domain R7-LSC (Homo sapiens, UniProt Q14671 828-1176, S1079L;N1080S;E1083C)
In short: as §1

Sequence: GGCUAGAACUAGUGGAUCCCCCGGCGCCCGGCGGCUCGAGCCCGGGUAAGUGUAAAUAGUCUGCAUGCCGCCGGGCGCCAUGCCUGCAGGUCGACUCUAGAAAACAUG
- binding signal (PUM1 PUF domain R6-SFG): 4.88 log2 enrichment (interaction score)
- binding signal (PUM1 PUF domain R4-PWS): 6.05 log2 enrichment (interaction score)
- binding signal (PUM1 PUF domain R8-SYW): 3.33 log2 enrichment (interaction score)
- binding signal (PUM1 PUF domain R3-SHG): 3.6 log2 enrichment (interaction score)

Sequence: GGCUAGAACUAGUGGAUCCCCCGGCGCCCGGCGGCUCGAGCCCGGGUAAGUGUAAGUAGUCUGCAUGCCGCCGGGCGCCAUGCCUGCAGGUCGACUCUAGAAAACAUG
- binding signal (PUM1 PUF domain R3-SHG): 2.83 log2 enrichment (interaction score)

Sequence: GGCUAGAACUAGUGGAUCCCCCGGCGCCCGGCGGCUCGAGCCCGGGUAAGUCUAAAUAGUCUGCAUGCCGCCGGGCGCCAUGCCUGCAGGUCGACUCUAGAAAACAUG
- binding signal (PUM1 PUF domain R7-QFR): 2.43 log2 enrichment (interaction score)
- binding signal (PUM1 PUF domain R7-LNS): 0.35 log2 enrichment (interaction score)
- binding signal (PUM1 PUF domain R7-CRR): 0.18 log2 enrichment (interaction score)
- binding signal (PUM1 PUF domain R7-RRR): 3.52 log2 enrichment (interaction score)

Sequence: GGCUAGAACUAGUGGAUCCCCCGGCGCCCGGCGGCUCGAGCCCGGGUAAGUGUACAUAGUCUGCAUGCCGCCGGGCGCCAUGCCUGCAGGUCGACUCUAGAAAACAUG
- binding signal (PUM1 PUF domain R4-PFS): 5.13 log2 enrichment (interaction score)
- binding signal (PUM1 PUF domain R4-PWS): 4.61 log2 enrichment (interaction score)

Sequence: GGCUAGAACUAGUGGAUCCCCCGGCGCCCGGCGGCUCGAGCCCGGGUAAGUUUAAAUAGUCUGCAUGCCGCCGGGCGCCAUGCCUGCAGGUCGACUCUAGAAAACAUG
- binding signal (PUM1 PUF domain R7-LNS): 5.15 log2 enrichment (interaction score)
- binding signal (PUM1 PUF domain R7-LSC): 4.33 log2 enrichment (interaction score)
- binding signal (PUM1 PUF domain R7-CRR): 2.87 log2 enrichment (interaction score)
- binding signal (PUM1 PUF domain R7-RRR): 3.77 log2 enrichment (interaction score)

Sequence: GGCUAGAACUAGUGGAUCCCCCGGCGCCCGGCGGCUCGAGCCCGGGUAAGUGUAUAUAGUCUGCAUGCCGCCGGGCGCCAUGCCUGCAGGUCGACUCUAGAAAACAUG
- binding signal (PUM1 PUF domain R4-PFS): 4.11 log2 enrichment (interaction score)

Sequence: GGCUAGAACUAGUGGAUCCCCCGGCGCCCGGCGGCUCGAGCCCGGGUAAGUGUAAUUAGUCUGCAUGCCGCCGGGCGCCAUGCCUGCAGGUCGACUCUAGAAAACAUG
- binding signal (PUM1 PUF domain R3-SHG): 0.72 log2 enrichment (interaction score)
